The values below come from PubChem BioAssay (EPA / NIEHS).

Read-out in experiment [1]: Tumor necrosis factor receptor superfamily member 6 (Homo sapiens) (UniProt P25445)
Briefly: LTEA_HepaRG_FAS: Life Technologies and Expression Analysis (LTEA) Assay for Fas cell surface death receptor (FAS) using HepaRG (AID 2283447). To be noted: mRNA level, 48 h; actives raise or lower the signal. In outline:
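Differentiated human HepaRG cells, pre-cultured 48 h, were exposed in duplicate for 48 h to 8-point half-log concentrations (top 100 uM, 0.5% DMSO) in serum-free induction medium; FAS mRNA measured by qRT-PCR, normalized to ACTB/GAPDH/POLR2A, bidirectional fit versus DMSO.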

Read-out in experiment [2]: Fatty acid synthase (Homo sapiens) (UniProt P49327)
The experiment in a line: LTEA_HepaRG_FASN: Life Technologies and Expression Analysis (LTEA) Assay for Fatty Acid Synthase (FASN) using HepaRG (AID 2283448). The following applies: mRNA level, 48 h; actives raise or lower the signal. In outline: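 Transcript-level assay: HepaRG liver cells are treated for 48 h across an eight-point range topping at 100 uM, and FASN mRNA, normalized to three housekeeping genes, is compared with DMSO controls in both directions.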

Read-out in experiment [3]: Cyclin Dependent Kinase Inhibitor 1A (CDKN1A), CDKN1A (gene 1026)
The experiment in a line: LTEA_HepaRG_CDKN1A: Life Technologies and Expression Analysis (LTEA) Assay for Cyclin Dependent Kinase Inhibitor 1A (CDKN1A) using HepaRG (AID 2283450). To be noted: mRNA level, 48 h; actives raise or lower the signal. In short, it runs like this:
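Expression quantified by Fluidigm qRT-PCR with ACTB, GAPDH and POLR2A normalization, fitted bidirectionally against 0.5% DMSO. Cells: HepaRG, plated 48 h then treated 48 h in serum-free induction medium, top concentration 100 uM with half-log dilutions.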

Read-out in experiment [4]: Cyclin D1 (CCND1), CCND1 (gene 595)
The experiment in a line: LTEA_HepaRG_CCND1: Life Technologies and Expression Analysis (LTEA) Assay for Cyclin D1 (CCND1) using HepaRG (AID 2283451). To be noted: mRNA level, 48 h; actives raise or lower the signal. In outline: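 Expression of CCND1 was quantified by qRT-PCR on Fluidigm arrays using ACTB, GAPDH and POLR2A as reference genes. HepaRG cultures, plated 48 h beforehand, were dosed for 48 h at up to 100 uM (half-log, 8 points) in 0.5% DMSO.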

Read-out in experiment [5]: catalase (CAT), CAT (gene 847)
Briefly: LTEA_HepaRG_CAT: Life Technologies and Expression Analysis (LTEA) Assay for catalase (CAT) using HepaRG (AID 2283452). To be noted: mRNA level, 48 h; actives raise or lower the signal. In outline: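 Differentiated HepaRG cells in serum-free induction medium were dosed 48 h in duplicate, eight half-log concentrations from 100 uM in 0.5% DMSO. Transcript measured by TaqMan qRT-PCR, normalised to ACTB/GAPDH/POLR2A, fitted bidirectionally against DMSO.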

Read-out in experiment [6]: flavin-containing dimethylaniline monooxygenases 3 (FMO3), FMO3 (gene 2328)
The experiment in a line: LTEA_HepaRG_FMO3: Life Technologies and Expression Analysis (LTEA) Assay for flavin-containing dimethylaniline monooxygenases 3 (FMO3) using HepaRG (AID 2283453). To be noted: mRNA level, 48 h; actives raise or lower the signal. In outline: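 HepaRG, 48 h exposure, 8-pt half-log series from 100 uM, 0.5% DMSO vehicle, duplicates; FMO3 transcript by Fluidigm TaqMan qRT-PCR, housekeeping-normalized; gain/loss fit vs DMSO.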

Read-out in experiment [7]: Cytochrome P450 (CYP1A1), CYP1A1 (gene 1543)
The experiment in a line: LTEA_HepaRG_CYP1A1: Life Technologies and Expression Analysis (LTEA) Assay for Cytochrome P450 (CYP1A1) using HepaRG (AID 2283454). The following applies: mRNA level, 48 h; actives raise or lower the signal. In outline:
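CYP1A1 transcript levels measured by Fluidigm qRT-PCR against three housekeeping genes, 48 h after chemical dosing of human HepaRG cells (highest concentration 100 uM, half-log steps, 0.5% DMSO vehicle). Gain or loss of signal fitted relative to DMSO.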

Read-out in experiment [8]: CFLAR gene, CFLAR (gene 8837)
The experiment in a line: LTEA_HepaRG_CFLAR: Life Technologies and Expression Analysis (LTEA) Assay for CFLAR gene using HepaRG (AID 2283455). To be noted: mRNA level, 48 h; actives raise or lower the signal. In outline:
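HepaRG cells were plated for 48 h, switched to serum-free induction medium, then exposed in duplicate for 48 h to 8 concentrations (top 100 uM, half-log steps, 0.5% DMSO). CFLAR mRNA was measured by qRT-PCR, normalized to ACTB, GAPDH and POLR2A.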

Read-out in experiment [9]: Forkhead box O1 (FOXO1), FOXO1 (gene 2308)
Briefly: LTEA_HepaRG_FOXO1: Life Technologies and Expression Analysis (LTEA) Assay for Forkhead box O1 (FOXO1) using HepaRG (AID 2283456). The following applies: mRNA level, 48 h; actives raise or lower the signal. In short, it runs like this:
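Differentiated human HepaRG cells in serum-free induction medium were exposed in duplicate for 48 h to eight half-log concentrations (top 100 uM, 0.5% DMSO). FOXO1 mRNA was measured by TaqMan qRT-PCR, normalised to ACTB, GAPDH and POLR2A, and fitted bidirectionally against DMSO.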

Read-out in experiment [10]: growth arrest and DNA damage 45 (GADD45A), GADD45A (gene 1647)
The experiment in a line: LTEA_HepaRG_GADD45A: Life Technologies and Expression Analysis (LTEA) Assay for growth arrest and DNA damage 45 (GADD45A) using HepaRG (AID 2283458). To be noted: mRNA level, 48 h; actives raise or lower the signal. In outline: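 Human HepaRG liver cells are treated in duplicate for 48 h with chemicals in 0.5% DMSO, highest concentration 100 uM. Expression is read by qRT-PCR and analyzed in both directions against vehicle.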

Experiment [11] can be described thus: CEETOX_H295R_11DCORT: CeeTox H295R High-throughput Steroidogenesis Assay for 11-Deoxycortisol (11DCORT) (AID 2283432).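 As to AC50: 11-deoxycortisol secreted into the medium measured by LC-MS/MS.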 The following applies: actives raise or lower the signal. In short, it runs like this:
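Steroidogenesis in human H295R cells: 48 h chemical exposure after forskolin priming, 11-deoxycortisol measured by LC-MS/MS.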

Experiment [12] can be described thus: CEETOX_H295R_OHPREG: CeeTox H295R High-throughput Steroidogenesis Assay for OH-Pregnenolone (OHPREG) (AID 2283434). The following applies: actives raise or lower the signal. In outline: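 Human adrenal H295R cells were prestimulated 48 h with 10 uM forskolin, then exposed 48 h to chemical in 0.1% DMSO. Medium 17alpha-hydroxypregnenolone was quantified by HPLC-MS/MS after MTBE extraction; bidirectional fitting versus DMSO baseline.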

Experiment [13] is described as follows: CEETOX_H295R_ANDR: CeeTox H295R High-throughput Steroidogenesis Assay for Androstenedione (ANDR) (AID 2283436). To be noted: actives raise or lower the signal. In outline:
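H295R human adrenal cells (passages ≤10) were exposed to test chemicals for 48 h; androstenedione in medium was MTBE-extracted and quantified by HPLC-MS/MS against a 7-point standard curve. Bidirectional fitting used DMSO as baseline.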

Experiment [14] can be described thus: CEETOX_H295R_CORTIC: CeeTox H295R High-throughput Steroidogenesis Assay for Corticosterone (CORTIC) (AID 2283437).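 Also: corticosterone secreted into medium quantified by mass spectrometry.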 The following applies: actives raise or lower the signal. In outline: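 H295R cells were prestimulated 48 h with 10 uM forskolin, then exposed 48 h to test chemical in 0.1% DMSO. Medium corticosterone was MTBE-extracted and quantified by HPLC-MS/MS; bidirectional fit versus DMSO baseline.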

Experiment [15] can be described thus: CEETOX_H295R_CORTISOL: CeeTox H295R High-throughput Steroidogenesis Assay for Cortisol (AID 2283438). The following applies: actives raise or lower the signal. In outline: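 Human adrenocortical H295R cells (passage ≤10) received test chemicals for 48 h after forskolin priming. Secreted cortisol was measured by LC-MS/MS.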
Experiment [16] in a line: CEETOX_H295R_DOC: CeeTox H295R High-throughput Steroidogenesis Assay for DOC (AID 2283439). The following applies: actives raise or lower the signal. In outline:
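Secreted DOC was quantified from H295R media by HPLC-MS/MS after 48 h chemical exposure following 48 h forskolin (10 uM) prestimulation. Values were fitted in both directions relative to DMSO, the negative control and baseline.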

The nature of experiment [17]: CEETOX_H295R_PROG: CeeTox H295R High-throughput Steroidogenesis Assay for Progesterone (PROG) (AID 2283442).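 As to AC50: human H295R adrenal cells primed with 10 µM forskolin before dosing.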 To be noted: actives raise or lower the signal. In short, it runs like this: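 Progesterone secreted by human H295R cells was measured by LC-MS/MS following 48 h chemical exposure at 0.1% DMSO, preceded by 48 h forskolin (10 uM) stimulation. Same-well MTT viability; cytotoxic concentrations diluted 10- or 100-fold and retested.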

Experiment [18] is described as follows: CEETOX_H295R_TESTO: CeeTox H295R High-throughput Steroidogenesis Assay for Testosterone (TESTO) (AID 2283457).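 As to AC50: cells exposed to chemicals for 48 h before medium collection.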 The following applies: actives raise or lower the signal. In short, it runs like this: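 Testosterone secreted into the medium over 48 h by H295R cells (maximum passage 10) was quantified by LC-MS/MS after MTBE extraction. Fitted in both directions against DMSO, with concentrations diluted until MTT viability was ≥70%.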

Structures are written as SMILES. Activity calls are given as the source filed them. The calls were made as follows: active = hit-call score of the fitted dose curve at least 0.9, where 1 is the maximum; inactive = score below 0.9.

Chain of Fatty acid synthase (Homo sapiens) (P49327 whole entry, looked up): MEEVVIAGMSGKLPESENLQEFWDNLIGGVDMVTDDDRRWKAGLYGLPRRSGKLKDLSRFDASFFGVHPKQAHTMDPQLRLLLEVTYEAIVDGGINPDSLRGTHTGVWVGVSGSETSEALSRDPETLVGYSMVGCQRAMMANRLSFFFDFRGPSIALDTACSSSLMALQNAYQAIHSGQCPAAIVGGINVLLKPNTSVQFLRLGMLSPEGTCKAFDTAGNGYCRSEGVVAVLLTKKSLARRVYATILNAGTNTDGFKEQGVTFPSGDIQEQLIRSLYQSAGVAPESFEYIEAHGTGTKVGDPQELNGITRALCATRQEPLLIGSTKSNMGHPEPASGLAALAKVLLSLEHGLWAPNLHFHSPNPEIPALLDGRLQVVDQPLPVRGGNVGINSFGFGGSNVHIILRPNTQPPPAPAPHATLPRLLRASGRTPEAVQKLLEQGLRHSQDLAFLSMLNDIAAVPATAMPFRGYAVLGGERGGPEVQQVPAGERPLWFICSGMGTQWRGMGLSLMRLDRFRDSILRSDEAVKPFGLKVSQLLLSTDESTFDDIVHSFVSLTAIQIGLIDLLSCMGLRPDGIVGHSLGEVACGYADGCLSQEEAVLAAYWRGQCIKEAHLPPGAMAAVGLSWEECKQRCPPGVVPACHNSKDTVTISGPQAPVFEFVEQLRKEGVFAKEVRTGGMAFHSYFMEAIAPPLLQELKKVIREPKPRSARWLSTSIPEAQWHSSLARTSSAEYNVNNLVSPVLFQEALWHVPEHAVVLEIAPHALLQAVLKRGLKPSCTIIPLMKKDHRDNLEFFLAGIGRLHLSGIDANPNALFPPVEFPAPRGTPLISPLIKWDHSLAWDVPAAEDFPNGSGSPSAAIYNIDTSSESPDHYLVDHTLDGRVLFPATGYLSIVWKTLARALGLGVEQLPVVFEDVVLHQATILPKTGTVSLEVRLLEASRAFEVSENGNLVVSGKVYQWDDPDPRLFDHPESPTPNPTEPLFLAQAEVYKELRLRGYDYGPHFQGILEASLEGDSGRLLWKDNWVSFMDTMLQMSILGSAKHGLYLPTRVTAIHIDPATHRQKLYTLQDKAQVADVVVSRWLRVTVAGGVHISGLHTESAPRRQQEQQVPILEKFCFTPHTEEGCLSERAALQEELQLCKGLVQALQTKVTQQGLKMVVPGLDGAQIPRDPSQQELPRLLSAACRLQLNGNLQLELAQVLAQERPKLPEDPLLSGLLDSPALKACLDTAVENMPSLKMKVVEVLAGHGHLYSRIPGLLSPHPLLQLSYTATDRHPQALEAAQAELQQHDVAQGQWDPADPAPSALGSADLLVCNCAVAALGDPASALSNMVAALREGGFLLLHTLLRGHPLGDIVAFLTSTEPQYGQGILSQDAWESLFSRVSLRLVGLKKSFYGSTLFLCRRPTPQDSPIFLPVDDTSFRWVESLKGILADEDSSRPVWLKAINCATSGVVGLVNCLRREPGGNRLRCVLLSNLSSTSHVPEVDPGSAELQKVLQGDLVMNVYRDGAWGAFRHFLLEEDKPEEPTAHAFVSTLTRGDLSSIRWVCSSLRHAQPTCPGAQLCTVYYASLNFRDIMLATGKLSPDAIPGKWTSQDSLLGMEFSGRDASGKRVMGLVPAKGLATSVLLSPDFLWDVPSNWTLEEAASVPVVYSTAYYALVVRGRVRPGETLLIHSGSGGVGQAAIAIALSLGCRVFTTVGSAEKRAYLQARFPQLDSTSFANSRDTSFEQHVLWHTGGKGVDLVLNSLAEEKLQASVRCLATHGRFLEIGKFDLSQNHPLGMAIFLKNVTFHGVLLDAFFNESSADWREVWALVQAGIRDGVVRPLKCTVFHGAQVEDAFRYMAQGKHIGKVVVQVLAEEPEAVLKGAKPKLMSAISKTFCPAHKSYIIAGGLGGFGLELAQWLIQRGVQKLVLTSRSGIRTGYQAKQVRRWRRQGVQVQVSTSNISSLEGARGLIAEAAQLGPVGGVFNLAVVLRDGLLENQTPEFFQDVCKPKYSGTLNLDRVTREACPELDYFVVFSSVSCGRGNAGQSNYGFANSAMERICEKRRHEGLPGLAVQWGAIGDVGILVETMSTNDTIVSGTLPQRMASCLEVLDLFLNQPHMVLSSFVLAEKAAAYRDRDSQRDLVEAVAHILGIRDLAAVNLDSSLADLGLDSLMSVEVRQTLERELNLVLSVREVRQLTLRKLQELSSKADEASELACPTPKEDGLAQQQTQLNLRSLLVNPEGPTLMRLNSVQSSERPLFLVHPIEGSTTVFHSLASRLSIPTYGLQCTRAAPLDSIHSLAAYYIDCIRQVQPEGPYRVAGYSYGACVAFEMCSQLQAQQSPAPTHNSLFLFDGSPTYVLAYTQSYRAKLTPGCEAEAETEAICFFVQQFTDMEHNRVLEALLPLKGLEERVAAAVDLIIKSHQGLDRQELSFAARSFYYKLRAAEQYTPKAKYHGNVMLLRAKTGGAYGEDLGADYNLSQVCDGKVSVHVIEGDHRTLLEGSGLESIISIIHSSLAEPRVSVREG

In the case of `CS(=O)(=O)OCCCCOS(C)(=O)=O`, the compound was called inactive in experiment [1], in experiment [2], in experiment [3], in experiment [4], in experiment [5] and in [6]. For the same compound, the compound was called inactive in experiment [7], in experiment [8], in experiment [9] and in [10].

In the case of `CCC(C)c1cc([N+](=O)[O-])cc([N+](=O)[O-])c1OC(=O)OC(C)C` (configuration not stated), the result in [11], in [12], in experiment [13], in [14], in [15] and in experiment [16] was inactive. The compound was called inactive in experiment [17] and in experiment [18].

With `CC(CN=Cc1ccccc1O)N=Cc1ccccc1O` (configuration not stated), the half-maximal activity concentration (AC50) (commonly the concentration at which the activity in the assay is half-maximal) in [11] is 3.89 µM (active); in [15], 4.06 µM (active); in experiment [16] it was 1.7 µM (active). Besides, the compound was classed as inactive in [12], in [14] and in experiment [17].

On to `COc1ccc(CCN2CCC(Nc3nc4ccccc4n3Cc3ccc(F)cc3)CC2)cc1`, for which the concentration at half-maximal activity (AC50) is 1.49 µM (active) in [11]; 0.698 µM (active) in [12]; 1.48 µM (active) in [14]; 1.56 µM (active) in experiment [15]; 1.52 µM (active) in experiment [16]; 0.789 µM (active) in experiment [17].

Take `BrCc1cccc(Oc2ccccc2)c1`: the result in experiment [11], in experiment [12], in experiment [15], in [16] and in [17] was inactive. Moreover, the figures for the concentration at half-maximal activity (AC50) in experiment [13], in experiment [14] and in [18] were 38.2 µM (active), 32.7 µM (active) and 34.5 µM (active), respectively.

As to `Cc1cc(=O)oc2cc(N(C)C)ccc12`, the outcome in experiment [11], in experiment [14], in [15], in experiment [16] and in experiment [17] was inactive. Besides, the AC50 in [12] is 45.6 µM (active).

For the compound `CC1(C)C(=O)N(Cl)C(=O)N1Br`, the outcome in experiment [11], in experiment [14], in [15], in experiment [16] and in experiment [17] was inactive.

As to `Nc1ccc(N)c2c1C(=O)c1ccccc1C2=O`, the values for the AC50 in experiment [11] and in experiment [16] were 7.09 µM (active) and 4.43 µM (active), respectively. For the same compound, the compound was called inactive in experiment [12], in experiment [13], in experiment [14], in experiment [15], in [17] and in [18].
